Compounds with a hit are over-represented: about 2.4% of the library has one in this group of screens.
D2 ag-1: HTS Assay for Allosteric Agonists of the Human D2 Dopamine Receptor: Primary Screen for Agonists. HEK293 T-REx D2 cells, calcium flux agonist mode. activation, % at 2 µM. 340,000 compounds, 0.53% hits. AID 485358, 2010;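 active = activation over 3 SD above normal in the single-dose calcium agonist read, cut at about 30% in these data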; also: 0% is about no effect
Target sequence (P14416 whole entry, looked up): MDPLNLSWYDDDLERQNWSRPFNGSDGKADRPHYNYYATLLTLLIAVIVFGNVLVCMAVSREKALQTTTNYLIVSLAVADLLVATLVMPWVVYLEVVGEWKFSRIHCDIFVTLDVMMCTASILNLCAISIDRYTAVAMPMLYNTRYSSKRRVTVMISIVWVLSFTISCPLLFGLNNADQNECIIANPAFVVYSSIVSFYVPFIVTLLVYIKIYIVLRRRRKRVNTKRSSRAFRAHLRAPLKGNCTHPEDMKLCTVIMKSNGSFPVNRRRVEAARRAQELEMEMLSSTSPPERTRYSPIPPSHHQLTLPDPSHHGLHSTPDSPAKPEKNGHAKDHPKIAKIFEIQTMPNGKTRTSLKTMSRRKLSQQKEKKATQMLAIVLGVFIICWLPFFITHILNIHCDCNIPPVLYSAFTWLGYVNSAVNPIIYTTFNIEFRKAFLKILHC
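Tetracycline-induced HEK293 Trex cells with D2 receptor force-coupled to calcium signaling, plated overnight at 30 C and loaded with no-wash calcium dye. Calcium flux read kinetically for 180 s after compound addition; responses flag agonists.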
D2 PAM-1: Beta-Arrestin HTS for Positive Allosteric Modulators of the Human D2 Dopamine Receptor: Potentiators; D(2) dopamine receptor (Homo sapiens), P14416; DiscoveRx D2 beta-arrestin cells, luminescence, 90 min; 100% = 57 uM dopamine signal; potentiation, % (concentration not given with the values); 360,000 compounds, 0.23% hits; AID 624464, 2012; in the data active = potentiation above about 50%; inconclusive = mostly about 30% to 49%
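PathHunter D2 cells, attached overnight at 37 deg C, received compound in DMSO plus dopamine at EC20 (50 nM final) for 90 min at 37 deg C. Beta-arrestin recruitment was read as luminescence after 1 h with detection reagent at ambient temperature.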
D2 PAM-2: HTS Assay for Positive Allosteric Modulators of the Human D2 Dopamine Receptor: Primary Screen for Potentiators. D(2) dopamine receptor (Homo sapiens), P14416. HEK293 T-REx D2, calcium flux, EC20 dopamine potentiation. potentiation, % at 10 µM. 340,000 compounds, 0.34% hits;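 active = potentiation over 3 SD above the plate norm, cut at about 30% in these data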; also: 0% is about no effect
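Primary screen. Calcium kinetics in induced HEK293 T-REx D2 cells: compound pre-addition 180 s, EC20 dopamine, 180 s more.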
D2 ag-2: Beta-Arrestin HTS for Positive Allosteric Modulators of the Human D2 Dopamine Receptor: Agonists | D(2) dopamine receptor (Homo sapiens), P14416 | DiscoveRx PathHunter D2 beta-arrestin, luminescence, 90 min; 100% = 57 uM dopamine signal | activation, % (test concentration not listed) | 360,000 compounds, 0.084% hits; in the data active = activation above about 40%; inconclusive = between about 15% and that limit
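Agonist mode: compounds alone added to overnight-plated D2 PathHunter cells for 90 min at 37 C, with 57 uM final dopamine (EC100) defining full response. Beta-arrestin recruitment detected by chemiluminescent reagent, read after 1 h at ambient temperature.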
D2 antag: HTS Assay for Allosteric Antagonists of the Human D2 Dopamine Receptor: Primary Screen for Antagonists. 340,000 compounds, 2% hits. HEK293 TREx D2 cells, calcium flux, dopamine EC80. inhibition, % at 10 µM. D(2) dopamine receptor (Homo sapiens), P14416. AID 485344, 2010; in the data active = inhibition above about 30%; inactive = below that, where a call was filed; also: 0% is about no effect
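Calcium mobilization kinetics were recorded at 1 s intervals in tetracycline-induced HEK293 T-REx D2 cells, first for 180 s after compound addition and then 180 s after EC80 dopamine.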
The depositor's hits bear a star; ? = inconclusive; · = no result shown.

SMILES | D2 ag-1 | D2 PAM-1 | D2 PAM-2 | D2 ag-2 | D2 antag
Cc1ccc(CNC(=O)c2ccc(CS(=O)(=O)c3ccccc3C)o2)cc1 | -0.6 | 1.5 | 10.6 | -2.6 | 0.6
COc1ccc(COCC(O)CN2CCc3ccccc3C2)cc1OC (centres undefined) | · | -17.2 | · | -2.0 | ·
Cc1ccc(C(=O)N2CCN(Cc3ccccc3)CC2)cc1S(=O)(=O)N1CCOCC1 | 0.8 | -12.5 | 10.8 | -3.4 | 20.9
C(=N\N1CCOCC1)/c1nc(-c2ccccc2)n2ccccc12 | 1.0 | -2.0 | 0.7 | 2.2 | 43.4*
Cc1c(Cl)ccc2c(C(=O)O)cc(-c3ccccc3)nc12 | -2.4 | -5.5 | -13.6 | -4.9 | 52.0*
Cc1ccc(C#N)c(SCCN2CCCCC2)n1 | -0.2 | -21.2 | -9.6 | -2.0 | 33.5*
COc1ccc(CNC(=O)Nc2cccc(C(F)(F)F)c2)cc1OC | 2.9 | -28.1 | -8.5 | -0.8 | 45.8*
N/C(=N\OC(=O)c1ccc([N+](=O)[O-])cc1)c1cccnc1 | -0.3 | 28.6 | 4.7 | 8.9 | -2.6
Cc1c(C(=O)NCc2ccc([N+](=O)[O-])cc2)sc(=O)n1Cc1ccc2c(c1)OCO2 | · | -4.2 | · | 0.8 | ·
O=C(CCC(=O)Nc1ccc(F)cc1)N/N=C/c1ccccc1O | 0.0 | -19.8 | -7.5 | -2.3 | 33.5*
O=C(CSc1nnc(CNC(=O)c2c(F)cccc2Cl)o1)Nc1cccc(F)c1 | 0.6 | · | 4.8 | · | ·
COc1cc(N)c(Cl)cc1C(=O)N[C@H]1CCN(CCCOc2ccc(F)cc2)C[C@H]1OC | 0.9 | -23.7 | -13.0 | -3.9 | -15.1
CNC(=S)N(CCc1c(C)[nH]c2ccc(F)cc12)Cc1cccnc1 | 0.4 | -10.6 | 31.4* | 6.1 | -11.1
CCOC(=O)Cn1c(C)c(Br)c(=O)c2cccc(C)c21 | 0.4 | -26.8 | -11.4 | -2.5 | 31.2*
CCn1c(SCc2ccc(OC)c(F)c2)nc2ccccc2c1=O | 3.1 | -0.5 | 33.4* | 6.0 | -16.9
O=C(CN1CCN(Cc2ccccc2F)C1=O)NC1CCCC1 | -0.2 | -9.5 | 2.2 | -3.9 | 40.0*
O=c1c2cccnc2n(Cc2ccccc2F)c(=O)n1Cc1ccc(F)cc1 | · | · | -2.3 | · | ·
O=C(O)c1ccc(NC(=O)c2ccc3c(c2)C(=O)N(c2ccccc2)C3=O)cc1 | 0.2 | -4.9 | 1.7 | -5.8 | 7.1
COc1ccc(C2c3c(n(C)c4ccccc34)C(=O)N2CC(=O)Nc2c(C)cc(C)cc2C)cc1 (centres undefined) | -0.6 | · | -3.5 | · | ·
COc1ccc(N2CCN(CC(O)COc3c(OC)cccc3OC)CC2)cc1 (centres undefined) | -1.6 | -23.5 | -18.2 | -8.8 | 20.8
O=C(NCCC(=O)N1CCN(c2ccccn2)CC1)c1ccc(Br)cc1 | -1.0 | -9.0 | -13.6 | -3.5 | 57.6*
Cn1c(=O)c2c(ncn2CC2OCCO2)n(C)c1=O | 1.0 | -5.9 | 2.2 | -3.5 | 32.0*
CC1CC(C)CN(CCCNC(=O)Cn2ncc3c(=O)oc4ccccc4c32)C1 (centres undefined) | 0.6 | -10.8 | -5.9 | -9.3 | 3.9
S=C(Nc1ccccc1Cl)NC1CCN(Cc2ccccc2)CC1 | -0.3 | -37.7 | -23.6 | 0.8 | 84.6*
CCn1c(C)c(C2N3CC4(C)CN2CC(C)(C3)C4=O)c2ccccc21 (centres undefined) | -0.5 | · | 2.8 | · | ·
O=C(c1ccc2c(c1)OCCO2)C1CCN(C(=O)Nc2ccc(F)cc2)CC1 | -0.3 | 0.2 | 1.0 | 2.2 | -8.0
CCOc1nc(NCCO)nc(NCCC2=CCCCC2)n1 | 0.2 | -5.1 | 49.1* | -1.8 | -14.8
Cc1cccc(-c2nc(SCC(=O)N(C)c3ccccc3)c3c(=O)n(C)c(=O)n(C)c3n2)c1 | 0.6 | · | 6.1 | · | ·
Cc1ccc(Cl)c(OCCN2CCc3ccccc3C2)c1 | 1.9 | -5.9 | -15.7 | -2.0 | 65.9*
O=C(NCCc1ccc(Cl)cc1)c1cnc2sc(N3CCCC3)nn2c1=O | 0.0 | · | 3.8 | · | ·

Bioassay records as filed in PubChem.
